# Source: PubChem
# RGS12 GoLoco inh: inhibitors of human Gai1-RGS12 GoLoco interaction (red fluorophore); P63096; Gai1:RGS12 GoLoco peptide FP, rhodamine, 10 min; Potency, µM (top dose mostly 61.6 µM), inactives show at the highest dose activity, negative = inhibition, usual class: inhibitors; hit rate 0.44% among 230,000; AID 880; active means well fitted inhibition curve with a large enough effect, not every such curve was filed as active; inactive means no such curve, though single readings can be large or run the other way; further: potency means the concentration at half of the fitted maximal effect; nearly all actives have a fitted effect of over 30% in size
# Coupling enz: counter-screen for Giardia aldolase inhibitors: coupling enzyme system | coupling enzyme system counterscreen, AmpLite Red fluorescence | activity change, negative = inhibition, % at 58.2 µM, hits read low | hit rate 0.67% among 290,000 | AID 2472; in the data active means activity change below about -30%
#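 Counterscreen of the coupled detection system alone, without aldolase: glyceraldehyde-3-phosphate coupling enzymes plus AmpLite Red readout. Compounds at 57.5 uM final, 10 min RT preincubation, 20 min RT reaction, fluorescence 525/598 nm.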
# KDM4E inh: inhibitors of human JMJD2E histone demethylase. hit rate 1.6% among 230,000. JMJD2E catalytic domain, FDH-coupled NADH fluorescence (FDH is formaldehyde dehydrogenase). B2RXH2. Potency, µM (titrated, usually from 57.1 µM), without a hit: at the highest dose activity change, negative = inhibition, usual class: inhibitors;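 further: potency means the concentration at half of the fitted maximal effect; 0% = wells with enzyme and -100% = buffer wells without enzyme; nearly all actives have a fitted effect of over 50% in size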
# Target sequence (B2RXH2 1-337 limits assumed): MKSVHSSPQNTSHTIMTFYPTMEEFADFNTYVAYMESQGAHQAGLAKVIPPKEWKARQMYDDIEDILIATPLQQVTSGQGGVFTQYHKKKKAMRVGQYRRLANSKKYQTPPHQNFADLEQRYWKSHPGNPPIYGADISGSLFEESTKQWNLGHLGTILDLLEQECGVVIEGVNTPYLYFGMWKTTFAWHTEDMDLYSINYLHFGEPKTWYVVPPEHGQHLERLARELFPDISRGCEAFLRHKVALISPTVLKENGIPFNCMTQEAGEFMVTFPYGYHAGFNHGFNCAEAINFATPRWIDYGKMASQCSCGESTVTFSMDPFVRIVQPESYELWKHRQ
# NPSR antag: neuropeptide S receptor (human) antagonism, cAMP; Potency, µM (titrated, usually from 38.3 µM), inactives show top-dose activity change, negative = inhibition, most hits filed as inhibitors; CHO-NPSR cells, cAMP TR-FRET, antagonist mode; AID 1461; hit rate 1% among 220,000; Q6W5P4; active means well fitted curve in the direction sought with a large enough effect; inconclusive means small, poorly fitted or top-dose-only effect, or another doubt; inactive means no such curve, though single readings can be large; an effect the other way counts as inactive or inconclusive; further: potency means the concentration at half of the fitted maximal effect; nearly all actives have a fitted effect of over 50% in size
# Target sequence (Q6W5P4 whole entry, looked up): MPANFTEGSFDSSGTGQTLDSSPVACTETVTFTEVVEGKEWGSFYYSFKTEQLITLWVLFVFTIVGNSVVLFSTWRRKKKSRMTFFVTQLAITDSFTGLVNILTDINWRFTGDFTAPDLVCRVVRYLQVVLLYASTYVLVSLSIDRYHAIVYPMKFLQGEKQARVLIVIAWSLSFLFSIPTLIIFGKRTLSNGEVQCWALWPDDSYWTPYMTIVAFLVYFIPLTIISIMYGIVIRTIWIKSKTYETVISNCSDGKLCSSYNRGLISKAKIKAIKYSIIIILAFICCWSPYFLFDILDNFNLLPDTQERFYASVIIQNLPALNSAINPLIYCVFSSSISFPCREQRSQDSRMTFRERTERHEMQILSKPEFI
# ALDH1A1 inh: ALDH1A1 (human) enzyme inhibition | Potency, µM (series often up to 75.3 µM), for the others: at the highest dose activity, negative = inhibition, most hits filed as inhibitors | hit rate 7.3% among 220,000 | P00352 | Purified ALDH1A1, NADH fluorescence, propionaldehyde substrate;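 further: potency means the concentration at half of the fitted maximal effect; plate controls were no enzyme wells and a reference inhibitor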
# Sfp PPTase inh: Sfp phosphopantetheinyl transferase inhibition | Biochemical Sfp PPTase activity, qHTS | Potency, µM, inactives show largest response in the series, negative = inhibition, most hits filed as inhibitors | AID 1490 | Q9F4F7 | hit rate 3.5% among 310,000; active means well fitted curve in the direction sought with a large enough effect; inconclusive means small, poorly fitted or top-dose-only effect, or another doubt; inactive means no such curve, though single readings can be large; an effect the other way counts as inactive or inconclusive;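 further: the enzyme is Sfp with the accession as filed and its product quenches rhodamine fluorescence; potency means the concentration at half of the fitted maximal effect; 0% = enzyme reaction without inhibitor and -100% = no enzyme wells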
#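 Buffer: 50 mM Hepes-Na pH 7.6, 10 mM MgCl2, 0.01% Nonidet P-40, 0.01% BSA. Enzyme 15 nM, pre-exposed to compound 15 min; substrates then added and fluorescence change tracked over 30 min.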
# Starred values were filed as active, the others as inactive; i = inactive; ? = inconclusive; / = not tested or not shown; ! = a repeat was not active; [ ] = another dose, or the depositor's remark. Most compounds without a hit are left out; they make up all but 8.5% or so of the library. Unless noted, the call rests on the fitted dose curve; in most records, active means well fitted inhibition curve with a large enough effect (not every such curve was filed as active); inconclusive means small, poorly fitted or top-dose-only effect, or another doubt; inactive means no such curve, though single readings can be large or run the other way. Unless noted, on the % scale 0 is the no-effect control and ±100 the full control effect.
SMILES,RGS12 GoLoco inh,Coupling enz,KDM4E inh,NPSR antag,ALDH1A1 inh,Sfp PPTase inh
CC[N+](C)(CC)CC(=O)OCC1C(C)C=C(C)CC1C (configuration not stated),-27%,0,-8%,-20%,/,89µM*
CC(=O)Nc1cccc(NC(=O)Cc2nc(-c3ccccc3)sc2-c2ccc(C)cc2)c1,27%,-3,-4%,-28%,0%,-5%
O=C(C1CCCN(S(=O)(=O)c2cccc3cccnc23)C1)N1CCN(c2ccc(F)cc2)CC1 (configuration not stated),-3%,2,-12%,-12%[46.1 µM],-2%,13%
Cc1ccc(-c2ccc(C3C(C#N)=C(N)Oc4n[nH]c(C)c43)o2)cc1 (configuration not stated),-3%,-3,?,-12%[46.1 µM],?,50µM*
CC1CCCCN1C(=O)Nc1cccc(Cl)c1 (configuration not stated),-6%,-8,4%,19%[46.1 µM],22µM*,6%
O=C(CNC(=O)c1ccccc1)OCCCOC(=O)CNC(=O)c1ccccc1,/,/,/,/,/,1%
CCOC(=O)CC(=O)CSc1nc(-c2cccnc2)ccc1C#N,29%,2,i,-9%[46.1 µM],?,9%
CNc1ccc(Br)cc(C(=O)/C=C/c2ccc3c(c2)OCO3)c1=O,69%,-28,?,?,6.3µM*,18µM*
COc1ccc(C(=O)C2CCCN(C(=O)CCc3ccccn3)C2)c(C)c1 (configuration not stated),-8%,-1,8%,-12%,7%,12%
C[N+]1(C)CCC(=C2c3ccccc3CC(=O)c3sccc32)CC1,14µM*,/,3%,-13%[46.1 µM],7.1µM*,6%
O=C(O)C1CCCCN1S(=O)(=O)c1ccc(Cl)s1 (configuration not stated),-31%,5,-1%,-13%[46.1 µM],16µM*,22%
NC(=O)COc1c(-c2ccco2)oc2ccccc2c1=O,19%,-25,-23%,5%,?,89µM*
CCOc1ccc(NC(=S)Nc2cccnc2)cc1,8%,0,?,11%,?,?
CSc1ccc(/C=C(\NC(=O)c2ccco2)C(=O)N2CCCCC2)cc1,/,/,/,/,/,-3%
COC(=O)C(C)N1C(=O)S/C(=C\c2cc(C)n(-c3ccccn3)c2C)C1=O (configuration not stated),-7%,-13,-4%,-22%[46.1 µM],22µM*,-6%
CC(OC(=O)c1ccc(NS(=O)(=O)c2cccs2)cc1)C(=O)N(C)C1CCCCC1 (configuration not stated),/,4,-11%,-6%[46.1 µM],13%,11%
CC(=O)c1cccc(NC(=S)N2CCN(c3ccccn3)CC2)c1,/,2,/,/,/,5%
Cc1ccccc1NC(=O)NC1(C(=O)NCC2CCCO2)CCCCC1 (configuration not stated),/,0,/,/,/,20%
COc1cc2ccnc(Cc3cccc(OC)c3OC)c2cc1OC,3%,-2,-20%,-24%,-1%,-5%
Cc1cccc(N2CCN(C(=O)CCS(=O)(=O)c3ccc(Br)cc3)CC2C)c1 (configuration not stated),1%,1,-17%,-5%,0%,-9%
Cc1cc(C)n(CC(O)Cn2ccc3ccccc32)n1 (configuration not stated),14%,-1,-3%,10%[46.1 µM],-16%,2%
COc1cc2ccc(=O)oc2c(O)c1O,-27%,-16,?,/,?,40µM*!
O=C(Nc1ccc(F)cc1)Nc1ccc(N2CCCC2)c(S(=O)(=O)Nc2ccccc2Cl)c1,1%,-1,22µM*,10µM*,?,20%
COc1ccc(C2NC3=C(CCC3)C3(C#N)C4(N=C(N)C23C#N)OCCO4)cc1 (configuration not stated),48%,-9,5%,?,?,-5%
O=C(Nn1c(COc2ccccc2)nc2ccccc2c1=O)C(Cl)(Cl)Cl,/,4,/,/,/,11%
SMILES,RGS12 GoLoco inh,Coupling enz,KDM4E inh,NPSR antag,ALDH1A1 inh,Sfp PPTase inh
C[C@H]([C@@H](N)C(=O)N[C@@H](C(=O)O)[C@@H]1O[C@H](n2ccc(=O)[nH]c2=O)[C@@H](O)[C@H]1O)[C@@H](O)c1ccc(O)cn1,15%,-17,9%,-45%,-11%,56µM*
Cc1cc(C)n(CC(O)Cn2c3ccc(Cl)cc3c3cc(Cl)ccc32)c(=O)n1 (configuration not stated),16%,4,-8%,-20%[46.1 µM],?,-1%
O=C(CSC(=S)N1CCCC1)N1CCN(S(=O)(=O)c2cccc([N+](=O)[O-])c2)CC1,/,/,/,/,/,50µM*
O=C(CN1CCOCC1)NCc1cc([N+](=O)[O-])ccc1O,/,0,/,/,/,0%
CC(SCc1ccccc1)C(=O)NN=C1CCN(C)CC1 (configuration not stated),-6%,0,190%,-16%[46.1 µM],1.3µM*,11%
COCCNc1nnc(SCC(=O)Nc2sc3c(c2C(=O)c2ccccc2)CCCC3)s1,2%,-10,-2%,-7%,28µM*,?
O=C(NC(=S)Nc1ccc2c(c1)OCCO2)c1ccccc1,-5%,3,-1%,-13%[46.1 µM],22µM*,-8%
O=C(O)c1ccc(N=NNc2cccc([N+](=O)[O-])c2)cc1,12%,8,-5%,-23%,1%,6%
CN(CC(=O)O)Cc1nc2ccccc2[nH]1,10%,-3,-26%,0%[46.1 µM],-4%,89µM*
Cc1noc(C)c1-c1ccc2ncnc(N3CCOCC3)c2c1,6%,5,/,/,-13%,16%
O=C(NC(=S)Nn1cnc2c(cnn2-c2ccccc2)c1=O)c1ccccc1,0%,11,-1%,6%,18µM*,-9%
CC1(C)CC(N2CCOCC2)=CC(=[N+]2CCOCC2)C1,-36%,0,1%,3%,-2%,-10%
COc1ccc(N=Cc2sc(O)c3ccccc23)cc1,60%,-6,?,13µM*,?,-15%
NC1=NC[C@@H](Cc2ccc(O)cc2)N1CCCCC1CCCCC1,4%,-3,7%,5µM*,/,4%
COCCCNC(=O)CC(NS(=O)(=O)c1ccc(C)cc1)c1ccco1 (configuration not stated),7%,2,4%,6%[46.1 µM],0%,23%
N#C/C(=C\c1cn(Cc2ccccc2C#N)c2ccccc12)C(=O)NCc1cccs1,21%,0,-29%,-29%[46.1 µM],7.9µM*,6%
C[C@H]1C(=O)N(C)CCN1C(=O)c1cccc(OC2CCN(CC(C)(C)C)CC2)c1,/,/,/,/,/,12%
CC(=O)Nc1ccc(C(=O)CSc2nc3ccccc3n2CC(=O)N2CCCC2)cc1,-3%,2,-4%,-11%[46.1 µM],25µM*,?
O=C(O)CSC1=NCCN1,0%[14.2 µM],/,/,/,20%[13.5 µM],/
Cc1ccc(-c2cc(-c3ccc4c(c3)OCO4)c(C#N)c(N)n2)o1,23%,1,?,?,?,10µM*
COc1ccc(NC(=O)COc2cccc(-n3cnnn3)c2)cc1,/,4,/,/,/,11%
Cc1ccc(CN2CCC(n3nccc3NC(=O)CCOc3ccccc3)CC2)cc1C,/,/,/,/,/,13%
Cc1cc(C)c2cc3c(N)c(C(=O)Nc4c(C)[nH]c(=O)[nH]c4=O)sc3nc2c1,39%,-2,-5%,1%,-7%,?
O=C(NCc1ccco1)C(=O)NCC1OCCCN1S(=O)(=O)c1ccc(Cl)cc1 (configuration not stated),-6%,1,7%,-2%,?,20%
